Experiment [1] can be described thus: resazurin metabolic signal in HepG2 cells – cell-based, resazurin fluorescence, 24 h, PK04 Diversity Set, profiling panel (AID 1172). Further: test concentration not given here. As to conditions: HepG2 viability, higher = more signal.
A short description of experiment [2]: budding yeast growth changes without added modifier – OD600, strain BY4716, 24 h, basal condition, primary screen (AID 1173). As to conditions: S. cerevisiae BY4716 growth, OD600, 24 h; higher = more signal, called active from +8 up or from −8 down.
The nature of experiment [3]: viability profiling in MM1S myeloma cells – cell-based, resazurin fluorescence, basal, 24 h, PK04 Diversity Set, profiling panel (AID 1174).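 Further: MM1S multiple myeloma cell line; test concentration not given here.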 As to conditions: higher = more signal, called active from +8 up or from −8 down.
In experiment [4] the target is Dihydroorotate dehydrogenase (quinone), mitochondrial (Plasmodium falciparum (isolate 3D7)) (UniProt Q08210). The experiment can be described thus: inhibition of P. falciparum DHODH – biochemical, C-terminal His tag, absorbance 600 nm, primary screen (AID 1175).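 Further: recombinant parasite enzyme with a five histidine tag at its C terminus; test concentration not given here.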 As to conditions: PfDHODH enzyme, DCIP absorbance 600 nm; higher = more signal, called active from +8 up or from −8 down.

Experiment [5] in a line: inhibition of PAO1 biofilm formation – strain PAO1, LB-PBS medium, absorbance 600 nm, primary screen (AID 1176). Further: test concentration not given here. As to conditions: P. aeruginosa PAO1 growth/biofilm, A600, 12 h; higher = more signal.
The nature of experiment [6]: growth modulation of vineyard yeast isolate – strain RM11-1a, OD600, basal, 24 h, primary screen (AID 1177).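 Further: cultures grown under basal conditions with no added stressor; test concentration not given here.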 As to conditions: S. cerevisiae RM11-1a growth, OD600, 24 h; higher = more signal, called active from +8 up or from −8 down.
Experiment [7] in a line: growth of efflux-deficient E. coli DRC39 – strain DRC39, OD650, 24 h, E. coli filamentation inducers, primary screen (AID 1178).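 Further: growth measured as culture turbidity by optical density at 650 nm; test concentration not given here.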 As to conditions: E. coli DRC39 acrAB, higher = more signal, called active from +8 up or from −8 down.
A short description of experiment [8]: growth of efflux-deficient E. coli DRC39 – strain DRC39, OD650, 48 h, E. coli filamentation inducers, primary screen (AID 1179).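 Further: screen aims at cell division blockers that make cells filament.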 As to conditions: E. coli DRC39 delta-acrAB growth, higher = more signal, called active from +8 up or from −8 down.
Experiment [9] is described as follows: viability profiling in RPMI8226 myeloma cells – cell-based, resazurin fluorescence, basal, 24 h, PK04 Diversity Set, profiling panel (AID 1180).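 Further: RPMI8826 multiple myeloma cell line at 5000 cells per well; test concentration not given here.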 As to conditions: higher = more signal. For orientation: Resazurin is reduced to fluorescent resorufin, in cell work by metabolically active cells.
The target of experiment [10] is E3 ubiquitin-protein ligase XIAP (Homo sapiens) (UniProt P98170). The experiment can be described thus: small molecules binding XIAP protein – biophysical, small-molecule microarray, fluorescence 635 nm, primary screen (AID 1181).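 Further: score merges 667 nm emission and signal to noise over triplicate slides.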 As to conditions: higher = more signal.

Each structure is given as a SMILES string. The source made the active and inactive calls. Unless noted, how the calls were made is not given here.

Sequence of E3 ubiquitin-protein ligase XIAP (Homo sapiens) (P98170 whole entry, looked up): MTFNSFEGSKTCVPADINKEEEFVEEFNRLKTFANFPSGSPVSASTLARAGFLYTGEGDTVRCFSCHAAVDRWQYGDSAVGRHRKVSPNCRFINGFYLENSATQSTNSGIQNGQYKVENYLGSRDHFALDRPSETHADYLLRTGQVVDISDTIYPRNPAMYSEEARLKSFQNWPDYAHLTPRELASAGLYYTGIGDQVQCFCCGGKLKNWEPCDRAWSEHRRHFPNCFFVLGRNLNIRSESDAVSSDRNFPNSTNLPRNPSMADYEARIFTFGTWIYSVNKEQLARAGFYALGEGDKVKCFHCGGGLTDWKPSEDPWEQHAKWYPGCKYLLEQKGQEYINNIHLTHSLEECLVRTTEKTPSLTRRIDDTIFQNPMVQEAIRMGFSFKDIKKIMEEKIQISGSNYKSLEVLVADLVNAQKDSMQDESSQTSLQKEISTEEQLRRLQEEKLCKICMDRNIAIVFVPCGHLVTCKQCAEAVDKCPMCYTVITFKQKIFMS
Sequence of Dihydroorotate dehydrogenase (quinone), mitochondrial (Plasmodium falciparum (isolate 3D7)) (Q08210 whole entry, looked up): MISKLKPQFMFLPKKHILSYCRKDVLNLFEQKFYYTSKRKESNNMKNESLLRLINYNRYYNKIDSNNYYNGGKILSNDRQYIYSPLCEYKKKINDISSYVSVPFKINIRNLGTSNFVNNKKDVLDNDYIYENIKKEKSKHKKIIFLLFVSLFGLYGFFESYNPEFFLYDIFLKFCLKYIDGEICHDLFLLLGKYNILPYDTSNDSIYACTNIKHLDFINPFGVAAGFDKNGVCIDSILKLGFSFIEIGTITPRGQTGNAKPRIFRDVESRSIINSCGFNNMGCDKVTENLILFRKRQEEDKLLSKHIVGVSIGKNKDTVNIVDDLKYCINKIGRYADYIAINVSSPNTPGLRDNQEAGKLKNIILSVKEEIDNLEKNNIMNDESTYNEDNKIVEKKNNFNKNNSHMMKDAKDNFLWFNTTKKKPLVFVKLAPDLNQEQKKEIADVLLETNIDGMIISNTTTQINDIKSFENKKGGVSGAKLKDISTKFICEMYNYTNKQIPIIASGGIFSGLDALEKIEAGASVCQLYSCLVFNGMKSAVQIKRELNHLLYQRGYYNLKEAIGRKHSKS

For `O=C1O[C@@H](c2ccccc2)[C@@H](c2ccccc2)N2[C@@H](c3ccc(O)cc3)[C@]3(C(=O)Nc4ccc(C#CCCO)cc43)[C@@H](C(=O)N3CCCCCCC3)[C@H]12`, the z-score in experiment [1] was -0.348; in [2], 0.176 (inactive); in [3] it was -0.161 (inactive); in [5] it was 1.01 (inactive); in experiment [6] it was 0.524 (inactive); in [7], 0.0109 (inactive). In addition, the z-score in experiment [8] is -0.787 (inactive); in experiment [9], -0.53. For the same molecule, the composite z-score is 1.29 (inactive) in [4] and 0.567 in experiment [10].

As to `C=C(COC)/C(=C/C[C@H](OC(C)=O)c1ccccc1OCCO)c1cnc2ccccc2c1`, the z-score was -0.192 in experiment [1]; 1.36 (inactive) in experiment [2]; -0.885 (inactive) in [3]; 1.57 (inactive) in experiment [5]; 1.19 (inactive) in [6]; -0.447 (inactive) in experiment [7]. Also, the z-score in experiment [8] was -0.334 (inactive); in experiment [9], -0.784. The composite z-score in [4] is -2.14 (inactive); in experiment [10] it was -0.173.

For `Cc1ccc(S[C@]2(C(=O)NCCN3CCOCC3)CC(=O)N(C3CCCCC3)[C@@H]2c2ccc(CO)cc2)cc1`, the z-score in experiment [1] is 0.375; in experiment [2], 0.436 (inactive); in experiment [3], 0.511 (inactive); in experiment [5], 0.186 (inactive); in experiment [6] it was -0.463 (inactive); in experiment [7], 0.048 (inactive). For the same molecule, the z-score in [8] was -0.483 (inactive); in [9], 0.838. Moreover, the composite z-score in [4] is 0.113 (inactive); in experiment [10] it was 0.0024.

Turning to `C[N+](C)(C)CCCC[C@@H]1NC(=O)[C@H]2C[C@@H](C(=O)O)[C@@H](c3cccc(OCCO)c3)N2C1=O`, the z-score in experiment [1] is 0.352; in experiment [2] it was -1.32 (inactive); in experiment [3] it was 0.644 (inactive); in [5], 0.0751 (inactive); in experiment [6] it was -0.625 (inactive); in experiment [7], 0.406 (inactive). For the same molecule, the z-score was 0.871 (inactive) in [8] and 0.773 in [9]. Besides, the results for the composite z-score in [4] and in experiment [10] were 0.16 (inactive) and 0.353, respectively.

For `Oc1ccc2cc[n+](Cc3cccc(OC(F)(F)F)c3)cc2c1`, the z-score in [1] is -0.975; in experiment [2] it was 0.236 (inactive); in [3] it was -0.304 (inactive); in experiment [5] it was 0.0061 (inactive); in experiment [6], 0.585 (inactive); in experiment [7], 0.4 (inactive). Also, the z-score is 0.743 (inactive) in experiment [8] and -1.07 in experiment [9]. Also, the composite z-score is -1.09 (inactive) in experiment [4] and 0.202 in [10].

For `C=C[C@@H](C)[C@@H](OC(=O)Nc1ccc(OC)cc1)c1ccc(O)c2ccccc12`, the z-score was -1.42 in experiment [1]; -18.5 (active) in [2]; -5.02 (inactive) in [3]; 1.43 (inactive) in [5]; -22.2 (active) in [6]; 0.99 (inactive) in [7]. For the same molecule, the results for the z-score in experiment [8] and in [9] were 0.224 (inactive) and -4.37, respectively. In addition, the composite z-score is -3.79 (inactive) in [4] and -0.125 in experiment [10].

As to `COC(=O)[C@@]1(Cc2ccc(F)cc2)[C@H]2c3cc(C(=O)N(C)C)n(CCc4c[nH]c5ccc(OC)cc45)c3C[C@H]2CN1C(=O)c1ccccc1`, the z-score in experiment [1] is -0.643; in experiment [2], 0.971 (inactive); in [3], -2 (inactive); in experiment [5] it was 4.65 (inactive); in experiment [6], 0.679 (inactive); in [7], -0.562 (inactive). For the same molecule, the z-score is -0.681 (inactive) in experiment [8] and -1.59 in [9]. The composite z-score in experiment [4] was -2.26 (inactive); in experiment [10], 0.326.

Consider `CN(C)CCCC[C@@H]1NC(=O)[C@@H]2C[C@H](C(=O)NCCCCCN)[C@H](c3ccc(O)cc3)N2C1=O`, for which the z-score in [1] is -0.24; in experiment [2], -0.235 (inactive); in experiment [3] it was -0.507 (inactive); in experiment [5] it was -0.0491 (inactive); in [6] it was -0.361 (inactive); in experiment [7], 0.591 (inactive). For the same molecule, the z-score in [8] was 1.09 (inactive); in experiment [9] it was -0.948. The composite z-score in experiment [4] is -1.33 (inactive); in [10] it was -0.134.

Regarding `O=C(NCC(O)CO)[C@@]1(Cc2ccccc2)N=C(c2ccc(OCCCO)cc2)O[C@H]1c1ccccc1` (stereo not given in full), the z-score in experiment [1] was 0.531; in [2], -2.2 (inactive); in experiment [3], 0.583 (inactive); in [5], 0.41 (inactive); in experiment [6], -0.547 (inactive); in experiment [7] it was 2.7 (inactive). For the same molecule, the z-score is 0.249 (inactive) in experiment [8] and 0.391 in [9]. The composite z-score in experiment [4] is -0.507 (inactive); in [10], 0.221.

As for `O=C1C2C=CC(C(O)c3ccccn3)N(Nc3ccccc3F)C2C(=O)N1c1ccccc1` (stereo not given), the z-score in experiment [1] was 0.248; in experiment [2], -0.166 (inactive); in experiment [3], -0.497 (inactive); in experiment [5], 0.378 (inactive); in experiment [6] it was -0.0396 (inactive); in [7], -0.628 (inactive). Moreover, the z-score is 0.292 (inactive) in [8] and -0.0768 in experiment [9]. Besides, the composite z-score was 0.761 (inactive) in experiment [4] and 0.0521 in experiment [10].

With `CC1(C)C(=O)C(c2ccccc2)=C2CN3C(=O)N(CCc4ccccc4)C(=O)C3(Cc3ccccc3)C=C21` (stereo not given), the z-score in experiment [1] was -0.752; in experiment [2] it was 1.4 (inactive); in experiment [3], -1.22 (inactive); in [5], 0.784 (inactive); in [6] it was 2.07 (inactive); in [7], 0.0474 (inactive). The values for the z-score in experiment [8] and in experiment [9] were 0.222 (inactive) and -0.562, respectively. Also, the composite z-score is 0.362 (inactive) in [4] and 0.237 in experiment [10].

For the molecule `C=C(CCCC)/C(=C/C[C@@H](OC(=O)c1ccncc1)c1ccc(CO)o1)c1cc(C(=O)OC)ccc1OC`, the z-score is 0.116 in experiment [1]; -0.973 (inactive) in [2]; -0.864 (inactive) in [3]; 0.847 (inactive) in [5]; -0.513 (inactive) in experiment [6]; 1.15 (inactive) in experiment [7]. Moreover, the z-score in experiment [8] is 0.84 (inactive); in experiment [9], -0.466. In addition, the composite z-score in experiment [4] is -5.02 (inactive); in experiment [10] it was 0.508.

For `Cc1ccc([C@H]2C(C(=O)O)=C[C@@H](C(C)C)N2S(=O)(=O)c2ccc(C)cc2)cc1`, the z-score in [1] is -0.357; in [2], -0.502 (inactive); in experiment [3], -0.645 (inactive); in experiment [5] it was 0.546 (inactive); in experiment [6] it was -0.577 (inactive); in [7], -0.717 (inactive). For the same molecule, the z-score in [8] is 0.0184 (inactive); in experiment [9] it was -1.4. In addition, the results for the composite z-score in [4] and in experiment [10] were -0.695 (inactive) and 0.0264, respectively.
